The list is not random: actives were taken first. Their share in the collection is about 1.7%.
HDAC3 inh – blocks human histone deacetylase 3; O15379; recombinant HDAC3, fluorogenic peptide/trypsin coupled, fluorescence; inhibition, % at 8.3 µM; AID 2718; actives 0.15% (n = 320,000); in the data active = inhibition above about 26%, passing the limit was not always enough
HTR2A ag – mouse HTR2A agonism via beta-arrestin recruitment | P35363 | CHO-K1 mHTR2A beta-arrestin complementation, luminescence; percent of 30 µM serotonin response | activation, % at 7.6 µM | actives 0.66% (n = 360,000);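 active = activation above a run cutoff, the mean activation of all tested compounds plus 3 SD, cut at about 14% in these data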;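 also: 0% = plate median of compound wells and 100% = 30 µM serotonin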
Target sequence (P35363 whole entry, looked up): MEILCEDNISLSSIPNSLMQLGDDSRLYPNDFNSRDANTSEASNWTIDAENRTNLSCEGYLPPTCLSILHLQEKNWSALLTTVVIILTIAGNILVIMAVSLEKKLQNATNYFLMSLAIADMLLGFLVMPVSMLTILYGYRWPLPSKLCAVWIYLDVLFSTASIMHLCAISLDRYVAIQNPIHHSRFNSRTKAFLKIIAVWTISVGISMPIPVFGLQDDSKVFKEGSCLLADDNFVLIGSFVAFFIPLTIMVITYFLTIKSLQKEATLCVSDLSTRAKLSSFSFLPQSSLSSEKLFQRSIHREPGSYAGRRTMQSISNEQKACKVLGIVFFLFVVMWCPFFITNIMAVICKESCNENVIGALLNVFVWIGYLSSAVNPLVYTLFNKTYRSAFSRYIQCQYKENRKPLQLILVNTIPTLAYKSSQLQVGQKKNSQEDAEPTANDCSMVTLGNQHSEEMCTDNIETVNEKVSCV
LANA-H2A inh – blocks KSHV LANA binding to histone H2A/H2B; inhibition, % (concentration not given with the values); cell-free LANA-H2A/H2B peptide, fluorescence polarization; actives 0.6% (n = 320,000); Q9QR71; in the data active = inhibition mostly above about 10%, no sharp cut-off; inactive = mostly below about 6.7%
Fh CTSL1 inh – blocks F. hepatica cathepsin L1 in PFM18AAP counter-screen; inhibition, % at 5.96 µM; AID 1906; actives 0.49% (n = 300,000); recombinant F. hepatica cathepsin L1, Z-Leu-Arg-MCA fluorescence;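 active = inhibition above the mean of all tested compounds plus 3 SD, set per screening campaign, cut at about 17% in these data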;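 also: 0% = plate median of test compound wells and 100% = 1 µM Z-Phe-Ala-diazomethylketone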
OPRM1 ag – counter-screen for mouse HTR2A agonists: human mu opioid receptor agonists. shares compounds with HTR2A ag. U2OS OPRM1 beta-arrestin PathHunter, luminescence; DMSO 0%, DAMGO 9.3 µM 100%. activation, % at 9.3 µM. actives 5.3% (n = 2,300). AID 624380;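 active = mean activation above the mean of DMSO-only wells plus 3 SD, cut at about 0.5% in these data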
HTR2A ag conf – confirmation of mouse HTR2A serotonin receptor agonists; activation, % at 7.6 µM; actives 19% (n = 2,300); CHO-K1 PathHunter beta-arrestin recruitment, luminescence; DMSO 0%, 30 µM serotonin 100%; AID 624381; shares compounds with HTR2A ag;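 active = mean activation across triplicates above the hit threshold derived in the original primary screen, cut at about 15% in these data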
Starred values were filed as active, the others as inactive; i = inactive; nt = no result shown.

SMILES	HDAC3 inh	HTR2A ag	LANA-H2A inh	Fh CTSL1 inh	OPRM1 ag	HTR2A ag conf
O=C(O)C1CCCCC1C(=O)NCCc1c[nH]c2ccccc12 (configuration not stated)	-1	38*	7	-1	-1	15*
COc1ccc(-c2noc(CN(C)C(=O)c3ccc4c(c3)OCO4)n2)cc1OC	2	4	6	4	nt	nt
N#Cc1ccc(CN2CCN(C(=O)CNS(=O)(=O)c3ccc4c(c3)OCCCO4)CC2)cc1	-8	15*	-2	nt	-1	-3
O=C(OCCN1CCOCC1)c1ccc(O)cc1	4	-3	0	2	nt	nt
COc1ccccc1CNC(=O)CSc1nnc2c(n1)[nH]c1ccc(F)cc12	-2	0	-1	0	nt	nt
CC(C)(C)c1ccc(Cc2n[nH]c(=S)[nH]c2=O)cc1	3	15*	0	3	-1	-4
CCOc1ccc(OCCCC(=O)ON=C(N)c2ccccc2C)cc1	10	10	2	nt	nt	nt
CCCCn1c(N)c(N(CC(C)C)C(=O)c2ccc(C)c(S(=O)(=O)N3CCCCC3)c2)c(=O)[nH]c1=O	nt	2	nt	1	nt	nt
COc1ccc(-n2c(SCC(=O)Nc3cc(C)on3)nc3c(c2=O)SCC3)cc1OC	-1	23*	0	6	-1	-4
O=S(=O)(c1ccc(OCC(O)CN2CCN(c3ccccc3)CC2)cc1)N1CCOCC1 (configuration not stated)	-2	18*	6	-1	-1	83*
O=C(c1ccco1)N1CCN(CCCCN2C(=O)c3ccccc3C2=O)CC1	-6	17*	-6	-1	-1	54*
Brc1ccccc1OCCN1CCCC1	1	-9	-3	-3	nt	nt
CC(C)(C)c1ccc(S(=O)(=O)NC(=O)C2(C)CCN2C(=O)C2CCCCC2)cc1 (configuration not stated)	nt	5	nt	nt	nt	nt
CCC(=O)Nc1nc2c(s1)COc1ccccc1-2	7	18*	1	2	0	-1
O=C(CN1C(=O)c2ccc([N+](=O)[O-])cc2C1=O)NCC1CCCO1 (configuration not stated)	nt	7	nt	-2	nt	nt
Cc1ccc(N(CC(=O)O)C2SC(=O)NC2=O)cc1 (configuration not stated)	-3	7	-4	-3	nt	nt
CC(C)(C)NC(=O)NC(=O)COC(=O)CNC(=O)c1cccc(F)c1	-6	1	0	5	nt	nt
Cc1ccccc1C(=O)O/N=C(\N)c1ccccc1	4	5	3	-2	nt	nt
O=C(OCc1ccccc1)N1CCC2CC1c1ccc(-c3cccc(F)c3)cc12 (configuration not stated)	nt	-4	nt	nt	nt	nt
COc1ccc(C(=O)N=c2sc3ccccc3n2C)cc1OC	0	1	-2	2	nt	nt
CC(=O)c1cccc(NC(=S)NCCC2=CCCCC2)c1	-1	4	-2	1	nt	nt
COc1ccc(-c2csc(C3=C(O)CN(Cc4ccc(Cl)cc4)C3=N)n2)cc1OC	0	53*	3	4	1.7*	29*
Cc1nc2c(nnn2Cc2c(Cl)cccc2Cl)c(=O)[nH]1	-2	19*	-9	3	0	5
CCn1c(SCC(=O)c2cccs2)nnc1-c1ccco1	4	16*	1	-2	-1	4
CC(C)(C)OC(=O)N[C@@H](CCCCNC(=O)OCc1ccccc1)c1nnc([C@H](CCCCNC(=O)OCc2ccccc2)NC(=O)OC(C)(C)C)o1	17	-3	4	6	nt	nt
SMILES	HDAC3 inh	HTR2A ag	LANA-H2A inh	Fh CTSL1 inh	OPRM1 ag	HTR2A ag conf
Cc1cc2oc(=O)cc(Cn3ccnc3)c2cc1Cl	-1	26*	-6	-6	-1	-3
COc1cc(Cl)c(C)cc1NC(=O)c1ccccc1NC(=O)CN1CCN(C(C)=O)CC1	nt	0	nt	nt	nt	nt
Cn1c(=O)[nH]c(=O)c2c1nc(N1CCCC1)n2CCO	-1	22*	4	0	0	-1
CN(Cc1nc(-c2ccccc2)no1)C(=O)c1ccco1	8	16*	2	-1	0	-1
CCCCS(=O)(=O)Nc1ccc(N2CCOCC2)c(S(=O)(=O)N2CCOCC2)c1	-4	0	-1	2	nt	nt
O=C(COC(=O)c1cccc(F)c1)Nc1cccc(S(=O)(=O)N2CCCCC2)c1	nt	1	nt	nt	nt	nt
Cc1ccc(C)c2[nH]c(=O)c(CCNC(=O)c3ccco3)cc12	9	19*	2	6	0	2
CN1CCN(S(=O)(=O)NC[C@H]2O[C@@H](n3cnc4c(N)ncnc43)[C@H](O)[C@@H]2O)CC1	nt	-1	nt	nt	nt	nt
CCOc1ccc(/C=N/N2C(C)CCCC2C)cc1 (configuration not stated)	3	17*	-1	12	-1	-2
Cc1nnsc1C(=O)N1CCCC1(C)C(=O)O (configuration not stated)	nt	27*	nt	nt	-1	1
COc1ccccc1C(=O)NC(=O)COC(=O)c1ccc([N+](=O)[O-])cc1	-11	18*	-3	4	0	5
O=C(N=c1ccn(-c2nc3ccccc3nc2NS(=O)(=O)c2ccccc2)cc1)c1ccccc1Cl	3	-3	3	3	nt	nt
Cc1cccc(N2CCN(C(=O)c3cc4ccccc4oc3=O)CC2)c1C	nt	16*	-6	4	0	-5
CN1CCC(=NNC(=O)CN(c2ccc([N+](=O)[O-])cc2)S(=O)(=O)c2ccccc2)CC1	0	17*	-5	0	-1	-5
CCN(CC)c1ccc(/C=N/NC(=O)c2ccc3nc[nH]c3c2)cc1	6	-5	5	4	nt	nt
CC1CCCN(C(=O)CSCC(=O)Nc2nc(-c3cccs3)cs2)C1 (configuration not stated)	nt	15*	-8	2	-1	3
Cc1ccc2c(CN3CCN(c4ccc(Cl)c(Cl)c4)CC3)cc(=O)oc2c1	nt	18*	nt	nt	0	-4
COc1ccccc1CNC(=O)C1CCC1	-4	15*	-3	2	-1	-3
COc1cccc(CN2CCN(C(=S)NCc3ccc(Cl)cc3)CC2)c1	4	29*	2	5	0.8*	25*
COc1ccc(CNC(=O)c2ccc(C(C)C)cc2)cc1	-5	15*	0	-1	0	3
O=[N+]([O-])c1cccc(-c2ccc(/C=N/NC(=S)NCc3ccco3)o2)c1	3	20*	-2	11	0	-1
CC(C)(C)C(=O)N(Cc1nc2ccccc2c(=O)[nH]1)Cc1cccs1	3	15*	-1	-2	-1	-6

Screening data deposited in PubChem by several laboratories.
